Screening results from PubChem BioAssay.
VDR inhibitor = vitamin D3 receptor (human) inhibition; VDR-SRC2-3 peptide fluorescence polarization, 2 h; Potency, µM, usual class: inhibitors; actives 0.93% (n = 400,000)
Target sequence (P11473 whole entry, looked up): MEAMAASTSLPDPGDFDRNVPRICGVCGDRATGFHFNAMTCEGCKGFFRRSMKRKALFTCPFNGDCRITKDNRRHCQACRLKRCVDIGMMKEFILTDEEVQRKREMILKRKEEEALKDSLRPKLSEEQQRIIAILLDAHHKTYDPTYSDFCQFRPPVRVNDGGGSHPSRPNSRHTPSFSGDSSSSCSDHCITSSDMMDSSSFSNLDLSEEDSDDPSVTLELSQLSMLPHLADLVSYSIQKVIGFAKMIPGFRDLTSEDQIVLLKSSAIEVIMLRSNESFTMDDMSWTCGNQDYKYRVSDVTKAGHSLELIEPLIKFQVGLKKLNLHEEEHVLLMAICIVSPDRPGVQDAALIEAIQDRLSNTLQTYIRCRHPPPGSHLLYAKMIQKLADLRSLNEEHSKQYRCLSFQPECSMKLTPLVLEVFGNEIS
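VDR–SRC2-3 interaction, FP format. Cmpds 23 nl via pintool, brief spin, 2 h ambient incubation.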
ALOX12 inh = inhibitors of human 12S-lipoxygenase ALOX12. P18054. Potency, µM (doses to about 108 µM), actives largely listed as inhibitors. purified 12hLO, xylenol orange hydroperoxide absorbance. actives 1.1% (n = 580,000)
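Purified human 12hLO at 150 nM in 25 mM Hepes, 0.01% Triton X-100, pH 7.0, preincubated 15 min at room temperature with compound. Reaction started with 40 uM arachidonic acid, 30 min at room temperature. Hydroperoxide measured by Fe-xylenol orange, 573/405 nm absorbance ratio.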
GRP78 ERSR act = induces the endoplasmic reticulum stress response in human glioma cells; Potency, µM, hits mostly activators; actives 0.02% (n = 420,000); AID 602332; U87-MG GRP78 promoter luciferase reporter, 16 h; note: series mostly up to about 76 µM; nearly all actives have a fitted effect of over 35% in size
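ERSR induction read as luciferase luminescence (Bright-Glo, 10 min at room temperature) in stably transfected human U87-MG glioma cells exposed to compounds for 16 h, using GRP78 as sensor.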
Sfp inh = Sfp phosphopantetheinyl transferase inhibition. Q9F4F7. Biochemical Sfp PPTase activity, qHTS. Potency, µM, most hits filed as inhibitors. actives 3.5% (n = 310,000). AID 1490;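 note: the enzyme is Sfp with the accession as filed and its product quenches rhodamine fluorescence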
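Step 1, compound plus 15 nM Sfp-PPTase, 15 min, room temperature. Step 2, add rhodamine-CoA (5 uM) and BHQ-2-YbbR (12.5 uM). Step 3, read 525/598 nm fluorescence at 0 and 30 min.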
G9a inh = G9a (human) methyltransferase inhibition; G9a H3K9 monomethylation, AlphaScreen, 2 h; Potency, µM (series often up to 102 µM), actives largely listed as inhibitors; actives 8.8% (n = 350,000); note: nearly all actives have a fitted effect of over 75% in size
Target sequence (Q96KQ7 913-1193 limits assumed): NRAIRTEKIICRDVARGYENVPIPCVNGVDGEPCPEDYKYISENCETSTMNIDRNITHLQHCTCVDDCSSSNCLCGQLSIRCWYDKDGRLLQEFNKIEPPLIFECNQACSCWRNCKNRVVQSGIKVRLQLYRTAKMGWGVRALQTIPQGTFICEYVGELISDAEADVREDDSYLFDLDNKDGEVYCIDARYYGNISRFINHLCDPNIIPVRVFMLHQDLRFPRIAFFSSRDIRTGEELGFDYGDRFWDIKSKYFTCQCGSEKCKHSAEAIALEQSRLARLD
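Quantitative HTS format: methyltransferase activity on a biotin-tagged H3K9 peptide is measured by AlphaScreen, using a rabbit anti-monomethyl-H3K9 antibody with streptavidin donor and anti-IgG acceptor beads. Final levels are 20 nM enzyme, 500 nM peptide, 20 uM SAM; 2 h RT.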
Numbers stand for hits; i = inactive; ? = inconclusive; nt = not tested or not shown; ! = repeats disagree; [ ] = dose if it differs, or a comment. This is one part of a sample in which hits are shown more often than they occur. Calls come from the whole dose curve; as a rule, active = well fitted curve in the direction sought with a large enough effect; inconclusive = small, poorly fitted or top-dose-only effect, or another doubt; inactive = no such curve, though single readings can be large; an effect the other way counts as inactive or inconclusive.

SMILES | VDR inhibitor | ALOX12 inh | GRP78 ERSR act | Sfp inh | G9a inh
Cc1ccc2nc(C)c(C(=O)NCc3cccnc3OC(C)C)cc2c1 | nt | i | nt | nt | nt
Cc1ccc(CC(=O)Nc2ccc(C(=O)N3CCCCC3)cc2)cc1 | i | i | i | i | nt
NC(=O)COc1ccc2oc(-c3ccccc3)cc(=O)c2c1 | i | i | i | i | 50µM
CN(C)c1ccc(NC(=O)CN2CCC(N3CCCCC3)CC2)cc1 | i | ? | i | 89µM | 2.2µM
O=S(=O)(c1ccccc1)N1CCN(Cc2c(O)ccc3ccccc23)CC1 | i | 7.1µM | i | nt | nt
Cc1ccc(C)c(C(=O)COC(=O)c2ccc(C(=O)c3ccccc3)cc2)c1 | nt | i | nt | nt | nt
Cc1c(C(=O)Oc2ccc(-c3cnc4ccccc4n3)cc2)cccc1[N+](=O)[O-] | ? | i | i | 50µM | 20µM
CCCNC(=O)CNC(=O)c1ccc2ccccc2n1 | nt | i | nt | nt | nt
COc1cc(/C=C/C(=O)OCCOc2ccccc2F)ccc1OC(F)F | nt | i | nt | nt | nt
CCO/C(C)=C1\C(=O)Nc2ccccc21 | i | i | i | i | 50µM
CCC1C(C#N)=C(SCC(N)=O)NC2=C1C(=O)CC(C)(C)C2 (stereo not drawn) | i | i | i | i | 39.8µM
CC1=C(C(=O)Nc2ccccc2)C(c2ccc(C)cc2)NC(=O)N1 (stereo not drawn) | nt | i | nt | nt | nt
CCOc1ccccc1CN1CCNC(=O)C1CC(=O)N(C)Cc1nonc1C (stereo not drawn) | i | ? | i | i | i
CCOC(=O)C1=C(C)c2ccccc2N(C(=O)OC)C1(C)C(=O)OCC (stereo not drawn) | ? | ? | ? | 3.5µM | i
COc1cc(OC)cc(-c2nnc(SCC(=O)N3CCC(C)CC3)o2)c1 | i | i | i | nt | 22µM
CSc1ccc(/C=C/c2nc(-c3ccc(F)cc3)cs2)cc1 | nt | i | nt | nt | nt
NC(=S)NN=C1CCCCCCCCC1 | i | ? | i | nt | nt
C=C1CCC(O)C/C1=C/C=C1\CCC[C@]2(C)[C@@H]([C@H](C)/C=C/[C@H](C)C(C)C)CC[C@@H]12 (stereo partly drawn) | 50µM | nt | i | i | ?
COc1ccc(S(=O)(=O)N(C)c2ccc(C(=O)N3CCN(C)CC3)cc2)cc1 | i | i | i | i | 50µM
Cc1cccc(C(=O)NNC(=O)c2csc(N3CCOCC3)n2)c1C | i | i | i | nt | i[12.7 µM]
Oc1c(Cl)cc(Cl)cc1/C=N/c1nccs1 | 79µM | i | i | 50µM | 8.9µM
Cc1ccc(C(NC(=O)N2CCOCC2)C(Cl)Cl)cc1F (stereo not drawn) | i | i | i | i | 45µM
CN1/C(=C/C(=O)C2CCC2)Sc2ccccc21 | i | i | i | ? | ?
COc1ccc(C(=O)NCc2ccc(-c3csc(C)n3)s2)cc1F | nt | i | nt | nt | nt
Cc1cccc(NC(=S)NNC(=O)Cc2ccccc2)c1 | i | i | i | i | 16µM
SMILES | VDR inhibitor | ALOX12 inh | GRP78 ERSR act | Sfp inh | G9a inh
COc1ccccc1CN1CCNC(=O)C1CC(=O)N(C)Cc1nc(C)cs1 (stereo not drawn) | i | ? | i | i | 50.1µM
CCOc1ccc2[nH]c(=O)c(C(c3nnnn3C3CCCCC3)N3CCN(C)CC3)cc2c1 (stereo not drawn) | i | i | i | i | ?
CONC(=O)Cc1csc(NC(=O)c2ccccc2)n1 | nt | i | nt | nt | nt
CCc1ccccc1NC(=O)C(=O)NCCc1csc(-c2ccc(C(F)(F)F)cc2)n1 | nt | i | nt | nt | nt
CC(C)CCCNC(=O)c1cn(C)c2ccccc12 | nt | i | nt | nt | nt
O=C(N/N=C/C=C/c1ccco1)/C(=C/c1ccccc1)NC(=O)c1ccccc1 | ? | ? | i | 45µM | 28µM
CCOc1ccc(NC(=O)c2ccc(Cl)cc2Cl)c2cccnc12 | nt | i | nt | nt | nt
Cc1ccc(C2=NOC(=O)/C2=C\C=C\c2ccccc2)cc1 | i | 1.1µM | i | 28µM | 2.8µM
COc1cccc(-c2csc(N3CCN(C(=O)Nc4ccc(F)cc4)CC3)n2)c1 | i | i | i | i | ?
Cc1ccc(CNC(=O)c2nccnc2N)cc1 | nt | i | nt | nt | nt
CC(C)COc1ccc(-c2nn(-c3ccccc3)cc2/C=C2/SC(=S)N(CC(=O)O)C2=O)cc1 | i | 45µM | i | i | 50µM
COc1ccc(C(=O)N2CCN(c3oc(-c4cccs4)nc3C#N)CC2)cc1OC | nt | i | nt | nt | nt
N#CC1=C(N)N=C(SCc2cccc3ccccc23)C(C(N)=O)C12CCCCC2 (stereo not drawn) | i | i | i | i | 44.7µM
N#CC1=C(N)Oc2cc(O)ccc2C1c1cccnc1 (stereo not drawn) | i | i | i | i | i
O=C1C(NS(=O)(=O)c2cccs2)=C(N2CCN(c3ccccc3)CC2)C(=O)c2ccccc21 | i | i | i | i | 3.2µM
S=c1[nH]nc(-c2ccccc2Cl)n1CC1CCCO1 (stereo not drawn) | i | i | i | ? | 5.01µM
Cc1ccc(NC2Nc3cc(C)nn3S2)c(C)c1 (stereo not drawn) | i | 40µM | i | i | 1.1µM
O=C1c2ccccc2C(=O)N1CCSc1ncn[nH]1 | i | i | i | i | i
O=C(O)c1ccc(O)cc1O | i | i | i | nt | i[0.501 µM]
CCCn1c(N)c(-c2csc(NC)n2)c(=O)n(C)c1=O | nt | 7.9µM | nt | nt | nt
CC(=O)NC1(C)CCN(Cc2cccc(Oc3ccccc3)c2)CC1 | nt | 16µM | nt | nt | nt
COc1cc(OC)cc(-c2nc(SCC(=O)Nc3ccccc3F)n[nH]2)c1 | i | i | i | i | 50.1µM
CC[C@]12c3[nH]c4ccc(Cl)cc4c3CCN1C(=O)[C@@H](CC(=O)NCC13CC4CC(CC(C4)C1)C3)C[C@@H]2C(=O)N1CCN(C(=O)C2CC2)CC1 | i | 40µM | i | nt | nt
CNC(=O)c1ccc(CN(C(=O)NCC(F)(F)F)C2CC2)cc1 | nt | i | nt | nt | nt
OCc1cnc2ccccc2c1 | nt | i | nt | nt | nt
SMILES | VDR inhibitor | ALOX12 inh | GRP78 ERSR act | Sfp inh | G9a inh
Cc1[nH]c2ccc(-c3n[nH]c(=S)n3-c3ccccc3)cc2c1C | i | ? | i | i | 1.6µM
Cc1[nH]c2ccc(F)cc2c1CCN(Cc1cccnc1)C(=S)Nc1cccc(F)c1 | i | i | i | i | ?
COc1ccc(N2CCCC2)c(NC(=O)COc2ccccc2)c1 | i | i | i | i | 40µM
CC(C)(C)NC(=O)C(=O)NN=C1CCCCCCCCCCC1 | i | i | i | 79µM | i
COc1ccc2cc(CN(CCc3ccccc3)Cc3nnnn3Cc3ccco3)c(=O)[nH]c2c1 | i | ? | i | i | ?
COc1ccc(/C=N/O)cc1 | nt | i | nt | nt | nt
CN(C)c1nc(C(=O)NN)nc(N(C)C)n1 | i | i | i | i | i[12.7 µM]
CCc1noc(C)c1C(=O)Nc1nc2ccc(S(C)(=O)=O)cc2s1 | i | i | i | nt | 50µM
Cc1cnc(NC(=O)CN2CCN(c3ccccc3F)CC2)s1 | i | ? | i | i | 7.1µM
CCS(=O)(=O)Nc1ccc(C)n(CC(=O)NCc2cc(F)ccc2F)c1=O | nt | i | nt | nt | nt
Cc1ccc(-c2csc3ncnc(SCC(N)=O)c23)cc1 | i | i | i | i | i
COc1ccc(OCc2nnc(SCC(=O)N3CCCc4ccccc43)n2-c2ccc(C)cc2)cc1 | i | i | i | i | ?
Cc1nc2sc(C(c3ccco3)N3CCN(c4ccccc4F)CC3)c(O)n2n1 (stereo not drawn) | i | i | i | i | 44.7µM
